Assay results: PubChem BioAssay (NCI)
Several values for one entry are separate records, joined by “and”; a condition that tells them apart may be missing. Equal values may be shown once. About 83,000 compounds went through this panel and 20% of them were active in at least one assay; those are over-represented in the sample as a whole.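 Single-concentration screen, 48 h exposure, 96-well plates. Endpoint: percent growth. Below 10 = active.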 A number with no mark means an inactive call. Activity calls are given as the source filed them.

The compounds below were run on MDA-MB-468 breast (assay: NCI-60 one-dose screen, 48 h (100 = growth as untreated, 0 = no growth, -100 = all killed)). Settings: 10 µM unless noted.
For `CN1CCN(c2ccc3nc(-c4c(N)c5c(F)cccc5[nH]c4=O)[nH]c3c2)CC1`, the growth was 108% and 102%.
For `CC1=C(C)C(=O)C(Nc2cccc(C(=O)OC(C)(C)C)c2)=C(Br)C1=O`, the growth was -54% (active).
`CCN(CC)CCNc1ccc(C)c2sc3cc(C)ccc3c(=O)c12` showed a growth of 66.5%.
With `N#C/C(=C\c1ccccn1)c1nc2cc(Cl)ccc2s1` the growth was 55.5%.
`Cc1cc(N=Nc2ccc(C)c(N=Nc3cc(C)c(N)cc3N)c2)c(N)cc1N` was tested, and the growth was 96.7% and 60.3%.
For `CCCCCCOc1ccc(C(=N)N(CCCC)CCCC)c2ccccc12`, the growth was -82.3% (active).
For `COc1ccccc1-n1cc(C#N)c(N)c1C(=O)c1ccc(Br)cc1`, the growth was 31.3%.
In the case of `CCC(C)C1NC(=O)C(CCCCN)NC(=O)C(CCCCN)NC(=O)C(CC(C)C)NC(=O)C(CCCCN)NC(=O)C(C(C)CC)NC(=O)C(C(C)C)NC(=O)C(C(C)CC)NC(=O)C(CCCCN)NC(=O)C(CCCCN)NC(=O)C(C)NC(=O)C(CCCCN)NC(=O)C(CC(C)C)NC1=O` (stereo not given), the growth was 1.45% (active).
In the case of `C=C(C)[C@@H]1CC[C@]2(C(=O)OC)CC[C@]3(C)[C@H](CC[C@@H]4[C@@]5(C)C/C(=C/c6cccc(I)c6)C(=O)C(C)(C)[C@@H]5CC[C@]43C)[C@@H]12`, the growth was 86.7%.
With `COc1ccc(S(=O)(=O)NCCCNc2nccc(-c3c(-c4cccc([N+](=O)[O-])c4)nc4sccn34)n2)cc1` the growth was 16.2%.
In the case of `CN(C)c1ccc(/C=C(\C#N)c2cc3ccccc3[nH]2)cc1`, the growth was -3.07% (active).
Compound `COc1ccc(/C(C)=C(/c2ccc(OCCCN(C)C)cc2)c2ccc(OC(=O)c3ccccc3)cc2)cc1` has a growth of 94.9%.
With `COc1cc(NC(C)CCCNC(=O)CCC(=O)NCCCNCCCCCCCCCCNCCCNC(=O)CCC(=O)NCCCC(C)Nc2cc(OC)cc3cccnc23)c2ncccc2c1` (stereo not given) the growth was -0.701% [8 µM] (active).
With `O=C(/C=C/c1cccc(B(O)O)c1)c1cccc(B(O)O)c1` the growth was -84.9% (active).
For `COc1ccc2cc(-c3ccc(-c4ccc(C(=N)N)cc4)s3)ccc2c1`, the growth was 98.2%.
`Cc1cc(N2CCN(C)CC2)nc(NC2CCCC(Nc3ccnc4cc(Cl)ccc34)C2)n1` (stereo not given) was tested, and the growth was -52.1% (active).
Compound `OCCN(CCO)c1ccc2ccccc2c1` has a growth of 107%.
With `Oc1c(C(Nc2cccc3ccccc23)c2ccccc2)ccc2cccnc12` (stereo not given) the growth was 26.7%.
Compound `O=c1cc(Cl)[nH]c(=O)[nH]1` has a growth of 101%.
Work on `COc1ccccc1NC(=O)Cn1cc(CN2CCN(c3ccnc4cc(Cl)ccc34)CC2)nn1` yielded a growth of 80.8%.
With `Cc1cccc2c(=O)c3c(sc12)c(NCc1ccccc1)nc1ccccc13` the growth was -12.7% (active).
Work on `O=C(Nc1ccc(Cl)c(C(F)(F)F)c1)Nc1ccc2oc(=O)ccc2c1` yielded a growth of 24.8%.
Work on `Cc1cc(Cl)ccc1NC(=O)/C(Cl)=C1/Sc2ccccc2NC1=O` yielded a growth of 95.1%.
`CSc1nc(C)c(C(=O)CCN2CCN(c3ccccn3)CC2)s1` was tested, and the growth was 87.1%.
`C=C1C(=O)O[C@H]2[C@H]1CC/C(COC(=O)/C=C\C(=O)NCc1ccc(Cn3c(=O)sn(CCI)c3=O)cc1)=C\CC[C@@]1(C)O[C@@H]21` was tested, and the growth was -36.2% (active).
With `Cc1cn(-c2cccc(NC(=O)c3ccc(C)c(Nc4nccc(-c5cccnc5)n4)c3)c2)cn1` the growth was -41.4% (active).
`NC(CCC(=O)NC(CS)C(=O)NCC(=O)O)C(=O)O` (stereo not given) was tested, and the growth was 102%.
With `CN(C)c1ccc(N=Nc2ccc3ccccc3c2)cc1` the growth was 5.06% (active).
Work on `Cn1cc(CC2CC(=O)N(c3ccccc3)C2=O)sc1=NC(=O)c1ccccc1` (stereo not given) yielded a growth of 99.8%.
In the case of `CC[C@@](C)(NC(=O)C(C)(C)NC(=O)[C@@H](NC(=O)[C@@H]1CCCN1C(=O)C(C)(C)NC(=O)[C@H](CC(C)C)NC(=O)CNC(=O)C(C)(C)NC(=O)[C@@H](NC(=O)C(C)(C)NC(=O)[C@H](CCC(N)=O)NC(=O)[C@H](C)NC(=O)C(C)(C)NC(=O)[C@H](C)NC(=O)C(C)(C)NC(=O)[C@H](C)NC(=O)C(C)(C)NC(C)=O)C(C)C)C(C)C)C(=O)N[C@@H](CCC(N)=O)C(=O)N[C@@H](CCC(N)=O)C(=O)N[C@H](CO)CC1CCCCC1`, the growth was -10.9% [5 µM] (active).
Work on `CC1CN(c2oc(-c3ccccc3)nc2C#N)CC(C)O1` (stereo not given) yielded a growth of 109%.
With `COc1ccc(C2N(c3cc(OC)c(OC)c(OC)c3)C(=O)C2(F)F)cc1F` (stereo not given) the growth was 44.5%.
`O=[N+]([O-])c1ccc2c(c1)Cc1ccccc1-2` was tested, and the growth was 84.1%.
With `CC[C@H](C)C(=O)O[C@H]1CCC=C2C=C[C@H](C)C(CCC3C[C@@H](O)CC(=O)O3)[C@H]21` (stereo not given in full) the growth was 75.4%.
In the case of `CCCCCC(CCC)COC(=O)c1ccc(OC)cc1` (stereo not given), the growth was 104%.
`C#CCn1cc(C=C2C(=O)NC(=S)NC2=O)c2cc(Cl)ccc21` was tested, and the growth was 32.5%.
Compound `COc1cc2nc(Cl)nc(Nc3cccc(C(=O)/C=C/c4ccc(Br)cc4)c3)c2cc1OC` has a growth of 85.7%.
In the case of `CCCCCCCCCCOC(C)=O`, the growth was 110%.
`O=C(COc1ccc(/C=C2\Cc3ccc(Cl)cc3C2=O)cc1)Nc1nccs1` gave a growth of 98.8%.
`COc1cc(-c2cc(C(=O)Nc3nc4ccccc4s3)nc3cc(-c4ccccc4)nn23)cc(OC)c1OC` showed a growth of 59.6%.
